Assay [1] deals with Human papillomavirus type 1a protein E7 (residues 44-93). The assay is described as follows: small molecules binding HPV E7 44-93 – biochemical, small-molecule microarray, residues 44-93, 635 nm fluorescence, primary screen (AID 1108).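 Further: E7 fragment applied at 1 µg/mL in TBST for 1 h at 4 C; score combines spot fluorescence with its signal to noise ratio.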 The following applies: fluorescence 635 nm, higher = more signal.
Assay [2] in a line: hepatitis C replication reporter changes, two-sided – Huh7 cells, luciferase reporter, HCV replication inhibitor project, primary screen (AID 1109).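 Further: huh7 hepatoma cells harbouring a luciferase neomycin HCV replicon reporter; luciferase luminescence as measure of HCV replicon replication; test concentration not given here.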 The following applies: Huh7 HCV replicon luciferase reporter, 48 h; higher = more signal. A general note: Reporter assays use an easily measured gene product as a stand-in for the process of interest.
In assay [3] the target is Left-right determination factor 2 (Homo sapiens) (UniProt O00292). The assay is described as follows: small molecules binding LEFTY2 protein – biochemical, small-molecule microarray, 635 nm fluorescence scan, primary screen (AID 1110). The following applies: higher = more signal.
Assay [4] concerns the target Calmodulin-1 (Homo sapiens) (UniProt P0DP23). The assay is described as follows: small molecules binding calmodulin-1 with EGTA – biochemical, small-molecule microarray, Cy5-labelled CALM1, profiling panel (AID 1111).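 Further: labelled calmodulin applied in Tris saline Tween buffer holding calcium plus EGTA and DTT.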 The following applies: Cy5-CALM1 binding fluorescence, higher = more signal.
Assay [5] shares this target. The assay is described as follows: small molecules binding Ca-loaded calmodulin-1 – biochemical, small-molecule microarray, Cy5-labelled CALM1, plus calcium, artefact control for SMM control-protein annotation, profiling panel (AID 1112).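 Further: score merges spot fluorescence with signal to noise from triplicate slides.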 The following applies: Cy5-CALM1 binding fluorescence, higher = more signal.
A short description of assay [6]: probe aWnt5a binding to arrayed compounds – biochemical, biotinylated probe, 635/667 nm fluorescence, primary screen (AID 1113).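 Further: score merges 667 nm fluorescence intensity with signal-to-noise per printed feature.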 The following applies: small-molecule microarray, higher = more signal.
Assay [7] in a line: probe aShh binding to arrayed compounds – biochemical, biotinylated probe, 635/667 nm fluorescence, primary screen (AID 1114).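 Further: probe is biotin-labelled aShh protein from a stem cell growth factor screen; measures binding of labelled protein to compounds printed on the slide; score merges feature fluorescence at 667 nm with signal-to-noise.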 The following applies: small-molecule microarray, higher = more signal.
A short description of assay [8]: probe aNog binding to arrayed compounds – biochemical, biotinylated probe, 635/667 nm fluorescence, primary screen (AID 1115).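 Further: probe is biotinylated aNog protein used at 0.15 µg/mL for 1 h at 4 C; z-score combines 667 nm fluorescence of each spot with its signal to noise.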 The following applies: small-molecule microarray, higher = more signal.
Assay [9] concerns the target Torsin-1A-interacting protein 1 (Homo sapiens) (UniProt Q5JTV8). The experiment in a line: compound microarray binding of lysate hLAP1 – cell lysate, small-molecule microarray, COS7 lysate, 635/667 nm fluorescence, primary screen (AID 1116). The following applies: 635 nm fluorescence, higher = more signal.
Assay [10] addresses Alpha-bungarotoxin (Bungarus multicinctus) (UniProt P60615). The experiment in a line: compounds binding labelled alpha-BTX control protein – biochemical, small-molecule microarray, Alexa647 label, 635/667 nm fluorescence, artefact control for SMM control protein annotation, profiling panel (AID 1117). The following applies: alpha-BTX-A647 binding fluorescence, higher = more signal.

A further assay deals with Albumin (Bos taurus) (UniProt P02769). The experiment in a line: compounds binding labelled BSA control protein – biochemical, small-molecule microarray, Alexa647 label, 635/667 nm fluorescence, artefact control for SMM control protein annotation, profiling panel (AID 1118).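 Further: score merges 667 nm emission intensity and signal-to-noise per printed compound spot.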 The following applies: BSA-A647 binding, fluorescence 635 nm, higher = more signal.
Assay [11] in a line: probe aXIP binding to arrayed compounds – biochemical, NeuroSMM set, 635/667 nm fluorescence, primary screen (AID 1119).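 Further: probe is the protein aXip251-270 applied at 1 µg/mL to compound-printed slides; binding of probe to printed compounds measured as 667 nm fluorescence plus signal to noise.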 The following applies: small-molecule microarray, higher = more signal, called active from +8 up or from −8 down.
A short description of assay [12]: probe aNOTCH3 binding on compound microarray – biochemical, small-molecule microarray, 635/667 nm fluorescence, primary screen (AID 1120).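 Further: probe is a biotin-tagged antibody raised against NOTCH3 rather than NOTCH3 protein; score merges spot fluorescence near 667 nm with spot signal to noise.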 The following applies: higher = more signal.
A short description of assay [13]: probe aNOTCH2 binding on compound microarray – biochemical, small-molecule microarray, 635/667 nm fluorescence, primary screen (AID 1121).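 Further: score merges feature fluorescence read at 667 nm with its signal to noise.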 The following applies: higher = more signal.
The target of assay [14] is Carbonic anhydrase 2 (Homo sapiens) (UniProt P00918). The experiment in a line: compounds binding carbonic anhydrase 2 – biochemical, small-molecule microarray, Alexa647-labelled CAII, profiling panel (AID 1122). The following applies: CAII-A647 binding fluorescence, higher = more signal.
A short description of assay [15]: COS7 lysate on small-molecule microarray, probe aHis, 635 nm (AID 1123).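 Further: z-score combines 667nm fluorescence intensity with signal-to-noise per printed compound spot.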 The following applies: COS7 cell lysate, fluorescence, higher = more signal.
The nature of assay [16]: probe aLAP1 signal on lysate-treated microarray – cell lysate, small-molecule microarray, COS7 lysate, primary screen (AID 1124).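 Further: lysate comes from COS7 cells expressing LAP1 and is applied at 0.3 µg/mL; score merges spot fluorescence near 667 nm with signal-to-noise over triplicate slides.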 The following applies: probe aLAP1, fluorescence, higher = more signal.
In a further assay the test system is Sam68 (KHDRBS1). The experiment in a line: compounds binding KHDRBS1 protein – biochemical, small-molecule microarray, 635 nm fluorescence, primary screen (AID 1125).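 Further: score merges 667 nm channel intensity with signal to noise over triplicate slides.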 The following applies: higher = more signal.
Assay [17] relates to Chordin-like protein 2 (CHRDL2). The assay is described as follows: compounds binding chordin-like 2 – biochemical, small-molecule microarray, 635 nm fluorescence, primary screen (AID 1126).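 Further: printed compound slides probed with Chrdl2 protein at 4 µg/mL for 1 h at 4 C; score merges 667 nm emission intensity with signal to noise over three replicate slides.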 The following applies: fluorescence 635 nm, higher = more signal.
Assay [18] has as its target Concanavalin-A (Canavalia ensiformis) (UniProt P02866). The assay is described as follows: compounds binding concanavalin A lectin – biochemical, small-molecule microarray, Alexa647 label, 635 nm, artefact control for SMM control protein annotation, primary screen (AID 1127).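 Further: z combines 667 nm emission intensity with signal-to-noise across three replicate slides.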 The following applies: ConA-A647 binding fluorescence, higher = more signal.

The source of these data is PubChem BioAssay.

Several values for one entry are separate records, joined by “and”; a condition that tells them apart may be missing. Equal entries are not always repeated. Activity calls are given as the source filed them.

Chain of Albumin (Bos taurus) (P02769 whole entry, looked up): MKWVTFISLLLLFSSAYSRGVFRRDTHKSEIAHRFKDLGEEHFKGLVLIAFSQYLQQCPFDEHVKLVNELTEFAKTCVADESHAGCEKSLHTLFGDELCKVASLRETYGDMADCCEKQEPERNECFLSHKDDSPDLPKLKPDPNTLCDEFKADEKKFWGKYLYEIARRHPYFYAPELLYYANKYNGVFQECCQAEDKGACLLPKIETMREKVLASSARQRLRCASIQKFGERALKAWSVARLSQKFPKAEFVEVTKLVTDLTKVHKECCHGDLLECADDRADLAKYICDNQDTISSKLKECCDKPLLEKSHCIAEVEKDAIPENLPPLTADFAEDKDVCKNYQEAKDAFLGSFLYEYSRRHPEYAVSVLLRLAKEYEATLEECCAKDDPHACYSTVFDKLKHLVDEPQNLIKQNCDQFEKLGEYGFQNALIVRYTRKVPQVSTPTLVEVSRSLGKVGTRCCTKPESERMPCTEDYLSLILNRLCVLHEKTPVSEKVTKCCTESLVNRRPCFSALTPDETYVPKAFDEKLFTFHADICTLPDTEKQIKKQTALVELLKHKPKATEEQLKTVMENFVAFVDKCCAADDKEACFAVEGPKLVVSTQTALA
Chain of Torsin-1A-interacting protein 1 (Homo sapiens) (Q5JTV8 whole entry, looked up): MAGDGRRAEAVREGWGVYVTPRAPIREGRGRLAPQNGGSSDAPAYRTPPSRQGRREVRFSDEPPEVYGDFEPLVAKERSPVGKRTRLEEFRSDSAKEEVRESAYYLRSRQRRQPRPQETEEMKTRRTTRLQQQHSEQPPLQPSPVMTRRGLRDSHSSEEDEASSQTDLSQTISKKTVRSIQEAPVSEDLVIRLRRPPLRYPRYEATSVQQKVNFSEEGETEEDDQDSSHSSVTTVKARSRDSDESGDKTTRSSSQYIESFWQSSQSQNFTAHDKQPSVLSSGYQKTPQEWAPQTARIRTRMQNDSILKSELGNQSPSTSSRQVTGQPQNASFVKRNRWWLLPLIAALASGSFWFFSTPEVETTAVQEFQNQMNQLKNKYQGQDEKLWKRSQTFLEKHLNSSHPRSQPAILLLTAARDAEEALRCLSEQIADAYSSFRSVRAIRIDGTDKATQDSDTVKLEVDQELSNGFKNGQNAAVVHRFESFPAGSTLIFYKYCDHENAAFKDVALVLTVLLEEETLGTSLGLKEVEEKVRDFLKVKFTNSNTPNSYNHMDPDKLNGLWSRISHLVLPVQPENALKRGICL
Chain of Left-right determination factor 2 (Homo sapiens) (O00292 whole entry, looked up): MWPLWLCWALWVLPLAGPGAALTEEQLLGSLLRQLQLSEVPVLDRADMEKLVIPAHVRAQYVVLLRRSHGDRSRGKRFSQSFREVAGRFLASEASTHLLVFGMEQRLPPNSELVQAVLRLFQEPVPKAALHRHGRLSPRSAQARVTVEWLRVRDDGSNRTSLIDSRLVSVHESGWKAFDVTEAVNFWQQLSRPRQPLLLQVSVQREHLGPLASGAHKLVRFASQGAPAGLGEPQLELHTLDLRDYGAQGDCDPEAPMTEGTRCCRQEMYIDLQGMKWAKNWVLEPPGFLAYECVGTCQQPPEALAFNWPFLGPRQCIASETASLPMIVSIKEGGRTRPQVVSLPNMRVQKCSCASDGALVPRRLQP
Chain of Concanavalin-A (Canavalia ensiformis) (P02866 whole entry, looked up): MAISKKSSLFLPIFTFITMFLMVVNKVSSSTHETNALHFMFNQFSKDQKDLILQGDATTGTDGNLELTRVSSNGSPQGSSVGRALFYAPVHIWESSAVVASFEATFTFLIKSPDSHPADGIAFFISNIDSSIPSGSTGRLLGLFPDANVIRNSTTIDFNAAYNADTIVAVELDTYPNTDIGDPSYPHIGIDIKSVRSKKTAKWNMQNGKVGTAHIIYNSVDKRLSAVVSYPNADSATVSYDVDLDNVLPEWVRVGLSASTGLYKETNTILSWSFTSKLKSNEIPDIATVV
Chain of Alpha-bungarotoxin (Bungarus multicinctus) (P60615 whole entry, looked up): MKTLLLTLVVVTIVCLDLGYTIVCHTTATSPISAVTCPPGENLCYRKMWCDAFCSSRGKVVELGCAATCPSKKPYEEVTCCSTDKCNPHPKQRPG

Take `CC(C)OC(=O)C=C1C[C@@H](c2ccccc2)O[C@@H](c2ccccc2)O1`: the composite z-score in [1] was 1.48 and 1.45; in assay [3], 0.826 and 0.795; in assay [4], 0.056 and 1.23; in assay [5] it was -0.147 and -0.505; in assay [6], 0.166 and 0.0915; in [7], -0.185 and 0.131. In addition, the composite z-score was 0.286 and 0.403 in assay [8]; 1.3 and 1.28 in [9]; 1.03 and 1.75 in [10]; 0.799 and 0.915 in the assay with Albumin (Bos taurus); 0.168 and 0.308 in assay [12]; -0.029 and 0.0219 in assay [13]. For the same compound, the composite z-score was 0.749 and 0.727 in [14]; 2.74 and 1.87 in assay [15]; 0.809 and 0.779 in [16]; 1.33 and 1.3 in the assay on Sam68 (KHDRBS1); 0.0745 and 0.626 in assay [17]; 1.02 and 1.09 in [18]. Further, the z-score in assay [2] is -2.1 and -1.36. The composite Z-score in assay [11] is 0.417 (inactive) and 0.224 (inactive).

As for `C=CC[C@H](O)c1ccc(OCCO)cc1`, the composite z-score was -0.664 and -3.44 in assay [1]; -0.774 and -0.827 in assay [3]; -1.14 and -0.814 in assay [4]; 0.237 and 0.234 in assay [5]; -0.176 and -0.139 in [6]; -0.221 and -0.288 in assay [7]. The composite z-score in assay [8] was -0.0144 and 0.419; in assay [9], -0.24 and -1.3; in assay [10] it was 2.4 and -0.101; in the assay with Albumin (Bos taurus) it was 0.787 and -0.0212; in assay [12], -0.382 and -0.319; in assay [13], -0.169 and -0.296. For the same compound, the composite z-score is 0.725 and 0.843 in [14]; -0.263 and -1.45 in [15]; -0.22 and -0.782 in assay [16]; -0.769 and -2.69 in the assay with Sam68 (KHDRBS1); -0.978 and 0.193 in [17]; -1.3 and -1.2 in assay [18]. Besides, the z-score in assay [2] is -0.921 and 0.924. In addition, the composite Z-score in [11] is -0.745 (inactive) and 0.156 (inactive).

Turning to `COC(=O)C1=C(C)N(Cc2ccccc2)C2=C(C(C)=O)C[C@@](O)(C(=O)OC)C(=O)N2[C@@H]1c1ccccc1`, the composite z-score in assay [1] is 0.594 and -0.54; in assay [3], 0.85 and 0.187; in assay [4], -1 and -0.501; in assay [5] it was -1.13 and -0.338; in [6], -0.0512 and -0.18; in assay [7], 0.0465 and 0.0121. Moreover, the composite z-score was 0.127 and -0.247 in assay [8]; 0.974 and -0.069 in [9]; -0.634 and 0.42 in [10]; 0.838 and 0.336 with Albumin (Bos taurus); -0.0895 and 0.0597 in [12]; -0.0921 and -0.118 in assay [13]. The composite z-score is 0.84 and 0.766 in assay [14]; 0.463 and -0.221 in [15]; 0.0922 and -0.421 in assay [16]; 1.24 and -0.523 in the assay with Sam68 (KHDRBS1); 0.571 and 0.377 in assay [17]; -0.0847 and -0.495 in assay [18]. Moreover, the z-score in assay [2] is -0.347 and 1.11. Moreover, in assay [11], the composite Z-score is 0.397 (inactive) and 0.38 (inactive).

For the compound `C=CCN(CCCCC)C(=O)C1N(CCCCCCO)C(=O)C2C(C(=O)O)C3C=CC21O3` (stereo not given), the composite z-score in [1] is -0.37 and -0.151; in assay [3], -0.978 and -2.49; in [4], -1.53 and -0.747; in assay [5], -0.155 and 0.379; in assay [6] it was -0.256 and -0.258; in [7] it was -0.0626 and -0.156. Further, the composite z-score in [8] is -0.0784 and -0.208; in assay [9], 0.257 and -1.03; in assay [10], -1.31 and -1.22; in the assay with Albumin (Bos taurus) it was -1.03 and 0.785; in assay [12], -0.374 and -0.327; in [13], 0.316 and -0.193. Moreover, the composite z-score in assay [14] was 0.85 and 0.83; in assay [15], 0.66 and 0.309; in assay [16] it was 0.752 and -0.289; with Sam68 (KHDRBS1), -0.408 and -1.45; in [17] it was -3.13 and -1.54; in assay [18], -0.556 and -1.47. Besides, in assay [2], the z-score was -0.415 and -0.545. In addition, the composite Z-score in assay [11] was 0.207 (inactive) and 0.382 (inactive).

Regarding `C=CCN(CCCCC)C(=O)C1N(C(C)(C)CO)C(=O)C2C(C(=O)O)C3C=CC21O3` (stereo not given), the composite z-score in assay [1] is -2.03 and -0.698; in [3], -1.51 and -1.83; in [4], -0.569 and -0.284; in [5] it was 0.515 and 1.07; in [6], -0.297 and -0.176; in assay [7], -0.0626 and -0.138. Besides, the composite z-score was -0.0809 and 0.274 in assay [8]; -1.47 and -0.47 in [9]; -1.26 and -2.68 in assay [10]; -0.544 and -0.85 with Albumin (Bos taurus); -0.484 and -0.372 in assay [12]; -0.112 and -0.0984 in assay [13]. Besides, the composite z-score is 0.196 and 0.327 in assay [14]; -1.14 and -0.703 in assay [15]; -0.385 and 0.137 in [16]; -1.11 and -1.2 in the assay on Sam68 (KHDRBS1); -1.84 and -2.83 in assay [17]; -1.83 and -1.31 in assay [18]. The z-score in assay [2] was -0.954 and -0.659. In addition, in assay [11], the composite Z-score was 0.159 (inactive) and -0.421 (inactive).
